The panel holds about 83,000 compounds, 20% with a hit somewhere; the sample as a whole holds those more often.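 For each line, cells grew in 96-well plates with the test compound present at a single concentration for 48 hours.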 Activity calls are given as the source filed them. The calls were made as follows: active = growth percent below 10; inactive = the rest.
Tests used:
Assay in all cases: NCI-60 one-dose screen, 48 h (100 = growth as untreated, 0 = no growth, -100 = all killed)
Details in all cases: 10 µM unless noted
NCI-H23 lung = system: NCI-H23 lung
NCI-H226 lung = system: NCI-H226 lung
NCI-H322M lung = system: NCI-H322M lung
HOP-62 NSCLC = system: HOP-62 NSCLC
NCI-H460 lung = system: NCI-H460 lung
HOP-92 NSCLC = system: HOP-92 NSCLC
NCI-H522 lung = system: NCI-H522 lung
A549/ATCC NSCLC = system: A549/ATCC NSCLC
786-0 renal = system: 786-0 renal
COLO 205 colon = system: COLO 205 colon

Measured: growth

CCC(C)/C(=C\C#N)NCCCN/C(=C/C#N)C(C)CC (stereo not given)
inactive: NCI-H23 lung 97.3% | NCI-H226 lung 103% | NCI-H322M lung 103% | HOP-62 NSCLC 106% | NCI-H460 lung 116% | HOP-92 NSCLC 86.5% | NCI-H522 lung 83.5% | A549/ATCC NSCLC 103% | 786-0 renal 98.1% | COLO 205 colon 111%

CCCCCCCCCCCCCCCCCCNC(=O)[C@H]1CSC(c2ccc(OC)cc2O)N1 (stereo not given in full)
inactive: NCI-H23 lung 83.3% | NCI-H226 lung 90.4% | NCI-H322M lung 67.5% | HOP-62 NSCLC 63.9% | NCI-H460 lung 13.4% | HOP-92 NSCLC 66% | NCI-H522 lung 65.8% | A549/ATCC NSCLC 73.8% | 786-0 renal 82.2% | COLO 205 colon 97.1%

Clc1ccc(-c2nc3ccccc3s2)cc1Cl
inactive: NCI-H23 lung 94.2% | NCI-H226 lung 87.2% | NCI-H322M lung 110% | HOP-62 NSCLC 104% | NCI-H460 lung 96.4% | HOP-92 NSCLC 84.1% | NCI-H522 lung 82.7% | A549/ATCC NSCLC 97.7% | 786-0 renal 103% | COLO 205 colon 111%

COc1ccc(C2CC(c3ccc(OC)cc3OC)=NN2c2ccc(S(N)(=O)=O)cc2)cc1 (stereo not given)
inactive: NCI-H23 lung 90.7% | NCI-H226 lung 101% | NCI-H322M lung 94.4% | HOP-62 NSCLC 119% | NCI-H460 lung 87.3% | HOP-92 NSCLC 77.7% | NCI-H522 lung 63.7% | A549/ATCC NSCLC 59% | 786-0 renal 99.3% | COLO 205 colon 112%

O=S(=O)(NCCCNc1nccc(-n2ccc3cccnc32)n1)c1cccc(C(F)(F)F)c1
inactive: NCI-H23 lung 108% | NCI-H226 lung 104% | NCI-H322M lung 106% | HOP-62 NSCLC 112% | NCI-H460 lung 104% | HOP-92 NSCLC 106% | NCI-H522 lung 98.1% | A549/ATCC NSCLC 101% | 786-0 renal 102% | COLO 205 colon 108%

COc1ccc2c(c1)[nH]c(=O)c1c3cc(OC)ccc3cn21
inactive: NCI-H23 lung 41.4% | NCI-H226 lung 30.1% | NCI-H322M lung 33.6% | HOP-62 NSCLC 20% | HOP-92 NSCLC 45.1% | NCI-H522 lung 13% | 786-0 renal 28.7%
active: NCI-H460 lung -33% | A549/ATCC NSCLC -2.59% | COLO 205 colon -14.1%

CSc1nc2c(c(=O)[nH]1)C(c1ccc(C)cc1)C=C(C(=O)O)N2 (stereo not given)
inactive: NCI-H23 lung 98.9% | NCI-H226 lung 104% | NCI-H322M lung 101% | HOP-62 NSCLC 107% | NCI-H460 lung 106% | HOP-92 NSCLC 122% | NCI-H522 lung 108% | A549/ATCC NSCLC 106% | 786-0 renal 104% | COLO 205 colon 126%

O=c1[nH]c(NCc2ccccc2)nc2nc(Nc3ccc(NC(=S)Nc4ccccc4)cc3)nc(-c3ccc(O)cc3O)c12
inactive: NCI-H23 lung 99.4% | NCI-H226 lung 89.6% | NCI-H322M lung 140% | HOP-62 NSCLC 105% | NCI-H460 lung 109% | HOP-92 NSCLC 89.5% | NCI-H522 lung 54.2% | A549/ATCC NSCLC 41.6% | 786-0 renal 104% | COLO 205 colon 110%

CN(C[C@H]1Cc2c(cccc2N2CCN(Cc3ccccn3)CC2)CN1)[C@H]1CCCc2cccnc21
inactive: NCI-H23 lung 62.4% | NCI-H226 lung 56.9% | NCI-H322M lung 65.3% | HOP-62 NSCLC 39.1% | NCI-H460 lung 28.1% | HOP-92 NSCLC 73.2% | NCI-H522 lung 95.5% | A549/ATCC NSCLC 40.3% | 786-0 renal 68.5% | COLO 205 colon 69.6%

CN1C(=O)N(C)C2C1NN=c1s/c(=C\C=C\c3ccccc3)c(=O)n12 (stereo not given)
inactive: NCI-H23 lung 64.3% | NCI-H226 lung 61.9% | NCI-H322M lung 68.4% | HOP-62 NSCLC 67.3% | NCI-H460 lung 23.3% | HOP-92 NSCLC 63.9% | NCI-H522 lung 38.7% | A549/ATCC NSCLC 52.7% | 786-0 renal 71.3% | COLO 205 colon 42.1%

N=C(N)c1ccc(-c2ccc(-c3ccc4ccccc4c3)s2)cc1
inactive: NCI-H23 lung 88.7% | NCI-H226 lung 96.7% | NCI-H322M lung 97% | HOP-62 NSCLC 97.6% | NCI-H460 lung 99.7% | HOP-92 NSCLC 79.3% | NCI-H522 lung 104% | A549/ATCC NSCLC 71.5% | 786-0 renal 95% | COLO 205 colon 97.9%

COc1ccc(C(=O)c2cc(OC)c3c(c2)OCO3)cc1O
active: NCI-H460 lung 8.5% | NCI-H522 lung -7.3%
inactive: NCI-H23 lung 30.4% | NCI-H226 lung 66.9% | NCI-H322M lung 51.4% | HOP-62 NSCLC 35.5% | HOP-92 NSCLC 44.1% | A549/ATCC NSCLC 24.5% | 786-0 renal 44% | COLO 205 colon 84.9%

N#C/C(=C1C=C/C(=N/O)C(Cl)=C/1)c1ccc(Cl)cc1
inactive: NCI-H23 lung 104% | NCI-H226 lung 71.5% | NCI-H322M lung 118% | HOP-62 NSCLC 45.7% | NCI-H460 lung 78.3% | HOP-92 NSCLC 70.5% | NCI-H522 lung 67.7% | A549/ATCC NSCLC 88.8% | 786-0 renal 63.5% | COLO 205 colon 99.8%

C=C1C(=O)O[C@H]2[C@H]1CC/C(Cn1cc(-c3cccc(Cl)c3)nn1)=C\CC[C@@]1(C)O[C@@H]21
inactive: NCI-H322M lung 66.2% | NCI-H460 lung 16.6% | A549/ATCC NSCLC 31%
active: NCI-H23 lung -35% | NCI-H226 lung -57.9% | HOP-62 NSCLC -38.4% | HOP-92 NSCLC -73.2% | NCI-H522 lung -74.4% | 786-0 renal -83.9% | COLO 205 colon -79.5%

COc1ccc2c(c1)C(c1cc(OC)c3c(c1)OCO3)C1=C(COC1=O)N2 (stereo not given)
inactive: NCI-H23 lung 38.2% | NCI-H226 lung 27.5% | NCI-H322M lung 51.4% | HOP-62 NSCLC 36.5% | HOP-92 NSCLC 26.9% | A549/ATCC NSCLC 14.7% | 786-0 renal 29.5%
active: NCI-H460 lung 6.63% | NCI-H522 lung -38.5% | COLO 205 colon -22.6%

C=C1CCC2C3(C)COC(c4c(OC)cccc4OC)OC3CCC2(C)C1C/C=C1/C(=O)OCC1O (stereo not given)
active: COLO 205 colon -15.2%
inactive: NCI-H23 lung 80% | NCI-H226 lung 80.2% | NCI-H322M lung 70.3% | HOP-62 NSCLC 104% | NCI-H460 lung 89% | HOP-92 NSCLC 46.7% | NCI-H522 lung 24.6% | A549/ATCC NSCLC 47.9% | 786-0 renal 90.3%

COc1ccc(Nc2ncccc2C(=O)NCc2cn(Cc3cccc(Oc4ccccc4)c3)nn2)cc1
inactive: NCI-H23 lung 54.6% | NCI-H226 lung 71.7% | NCI-H322M lung 46.1% | HOP-62 NSCLC 51.2% | NCI-H460 lung 22.3% | HOP-92 NSCLC 68.5% | NCI-H522 lung 26.1% | A549/ATCC NSCLC 49.2% | 786-0 renal 51.3% | COLO 205 colon 43.9%

COc1ccc(NC(=O)c2cc(OC)c(OC)c(OC)c2)cc1O
inactive: NCI-H23 lung 52.2% | NCI-H226 lung 99.9% | NCI-H322M lung 68.2% | HOP-62 NSCLC 35.1% | NCI-H460 lung 17.2% | HOP-92 NSCLC 37.4% | A549/ATCC NSCLC 48.6% | 786-0 renal 38.5% | COLO 205 colon 40.4%
active: NCI-H522 lung -41%

C=C[C@@H]1C[C@H](O)Cc2c(C)cc(C)cc2N1
inactive: NCI-H23 lung 97.6% | NCI-H226 lung 104% | NCI-H322M lung 117% | HOP-62 NSCLC 91.5% | NCI-H460 lung 102% | HOP-92 NSCLC 75.1% | NCI-H522 lung 101% | A549/ATCC NSCLC 98.3% | 786-0 renal 98.8% | COLO 205 colon 106%

C/C=C(\C)C(C(=O)NC1CCCCC1)N(C(=O)C1CCc2cc(F)ccc2O1)c1ccc(Cl)cc1 (stereo not given)
inactive: NCI-H23 lung 103% | NCI-H226 lung 93.7% | NCI-H322M lung 110% | HOP-62 NSCLC 93.6% | NCI-H460 lung 104% | HOP-92 NSCLC 108% | NCI-H522 lung 92% | A549/ATCC NSCLC 96.2% | 786-0 renal 101% | COLO 205 colon 106%

CN1CCN(Cc2ccc(NC(=O)c3cncc(C#Cc4cnc(N)c5cnccc45)c3)cc2C(F)(F)F)CC1
inactive: NCI-H322M lung 13% | NCI-H522 lung 10.8% | A549/ATCC NSCLC 20% | 786-0 renal 23.1%
active: NCI-H23 lung 4.51% | NCI-H226 lung -28.4% | HOP-62 NSCLC -23.7% | NCI-H460 lung -9.5% | HOP-92 NSCLC -58.6% | COLO 205 colon -20.2%

NC1=NN(O)C2=CC([N+](=O)[O-])C=CC2=N1 (stereo not given)
inactive: NCI-H23 lung 97% | NCI-H226 lung 110% | NCI-H322M lung 113% | HOP-62 NSCLC 98.9% | NCI-H460 lung 110% | HOP-92 NSCLC 94.1% | NCI-H522 lung 94.2% | A549/ATCC NSCLC 110% | 786-0 renal 103% | COLO 205 colon 111%

CCCCNC(=O)Oc1ccc(/C(=C(\C)c2ccccc2)c2ccc(OCCN(CC)CC)cc2)cc1
inactive: NCI-H23 lung 77.5% | NCI-H226 lung 85.4% | NCI-H322M lung 86.3% | HOP-62 NSCLC 88.2% | NCI-H460 lung 56.1% | HOP-92 NSCLC 43.3% | NCI-H522 lung 53.4% | A549/ATCC NSCLC 62.2% | 786-0 renal 67.3% | COLO 205 colon 58.5%

COc1ccc(-c2nc(SCCC(C)C)nc(Nc3ccc(F)c(Cl)c3)c2C#N)cc1
inactive: NCI-H23 lung 90.2% | NCI-H226 lung 65.8% | NCI-H322M lung 63.2% | HOP-62 NSCLC 88.7% | NCI-H460 lung 24.1% | HOP-92 NSCLC 101% | NCI-H522 lung 84.5% | A549/ATCC NSCLC 58.9% | 786-0 renal 45.4% | COLO 205 colon 70.8%

COc1ccc(-c2cnnn2-c2nonc2-n2cccc2)cc1OC
inactive: NCI-H23 lung 67.8% | NCI-H226 lung 88.8% | NCI-H322M lung 96.8% | HOP-62 NSCLC 55.8% | NCI-H460 lung 40.7% | HOP-92 NSCLC 72% | NCI-H522 lung 27.4% | A549/ATCC NSCLC 47.2% | 786-0 renal 88.3% | COLO 205 colon 44.4%

COc1ccc(N=Cc2c(O)ccc3c2oc2cc(Cl)c(O)c(Cl)c23)cc1
inactive: NCI-H23 lung 93.7% | NCI-H226 lung 101% | NCI-H322M lung 122% | HOP-62 NSCLC 95% | NCI-H460 lung 99.8% | HOP-92 NSCLC 88.8% | NCI-H522 lung 68.1% | A549/ATCC NSCLC 95.5% | 786-0 renal 88.8% | COLO 205 colon 131%

C=C(C)[C@@H]1CC[C@]2(C(=O)O)CC[C@]3(C)[C@H](CC[C@@H]4[C@@]5(C)C[C@@H](CC#Cc6ccc(C(F)(F)F)cc6)[C@H](O)C(C)(C)[C@@H]5CC[C@]43C)[C@@H]12
inactive: NCI-H322M lung 35.2% | HOP-62 NSCLC 10% | NCI-H460 lung 15.1% | A549/ATCC NSCLC 10.3% | 786-0 renal 19.2% | COLO 205 colon 21.1%
active: NCI-H23 lung 2.55% | NCI-H226 lung 3.81% | HOP-92 NSCLC -16.9% | NCI-H522 lung -19.1%

From PubChem BioAssay (NCI)
